Screens as filed in PubChem BioAssay.
FH mod: Identification of activators of human fumarate hydratase by quantitative high-throughput screening. Fumarate hydratase, mitochondrial (Homo sapiens), P07954. FH coupled MDH/diaphorase resazurin fluorescence, 15 min. Potency, µM (highest dose often 79.9 µM), for the others: at the top dose activity change, negative = inhibition, actives largely listed as inhibitors. 54,000 compounds, 0.22% hits. AID 1347055, 2019; further: potency means the concentration at half of the fitted maximal effect; on the % scale 0 is the no-effect control and ±100 the full control effect; the screen sought activators but most active calls are inhibition curves; nearly all actives have a fitted effect of over 45% in size
DRV1 agonist: agonists of human resolvin D1 receptor DRV1 (GPR32); 48,000 compounds, 2.5% hits; AID 1346428; CHO-K1 GPR32 beta-arrestin PathHunter luminescence, 90 min; zero percent set by DMSO-only wells; activation, % at 76.9 µM; O75388;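 active means activation of at least 60% and not above a set upper limit, about 1 call in 100 departs from these limits; inconclusive means activation of 40% to 60%, or above that upper limit; inactive means activation under 40%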; further: 0% is about no effect
Target sequence (O75388 whole entry, looked up): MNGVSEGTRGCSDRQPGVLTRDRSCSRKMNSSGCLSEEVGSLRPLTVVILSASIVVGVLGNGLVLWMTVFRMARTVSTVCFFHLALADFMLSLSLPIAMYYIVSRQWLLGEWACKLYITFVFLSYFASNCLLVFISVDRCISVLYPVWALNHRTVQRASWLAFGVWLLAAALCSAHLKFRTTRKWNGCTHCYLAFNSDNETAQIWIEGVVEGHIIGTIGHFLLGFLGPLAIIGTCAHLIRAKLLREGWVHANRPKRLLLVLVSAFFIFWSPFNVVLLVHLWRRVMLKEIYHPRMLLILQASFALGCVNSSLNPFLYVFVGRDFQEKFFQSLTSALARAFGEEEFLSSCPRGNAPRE
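PathHunter beta-arrestin recruitment in CHO-K1 cells stably expressing ProLink-tagged GPR32. Cells were exposed to compound for 90 min at 37 C, then chemiluminescence was read after 1 h detection at ambient temperature; DMSO served as basal control.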
GALC G270D up: galactocerebrosidase G270D activity enhancement, cell-based | P54803 | 145M-Twi-hGALC-G270D cells (Twitcher mouse brain line with human GALC G270D), HMU-beta-Gal fluorescence, 48 h | Potency, µM (top dose mostly 57.5 µM), actives largely listed as activators | 45,000 compounds, 0.1% hits | AID 1159614; further: potency means the concentration at half of the fitted maximal effect; 0% is about no effect; nearly all actives have a fitted effect of over 65% in size
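Mutant human GALC (G270D), stably expressed in a Twitcher mouse brain cell line lacking endogenous GALC, is measured in live-treated cells via 6-hexadecanoylamino-4-methylumbelliferyl-β-galactoside hydrolysis (0.1 mM final, pH 5.2) with fluorescent detection.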
NTMT1 inh: blocks human N-terminal methyltransferase 1 activity; Q9BV86; 59,000 compounds, 2.5% hits; Potency, µM (highest dose often 114 µM), for the others: at the highest dose activity change, negative = inhibition, hits mostly inhibitors; NTMT1 MTase-Glo SAH luminescence, purified enzyme; AID 1645870;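 further: potency means the concentration at half of the fitted maximal effect; plate controls were DMSO vehicle for no effect and no enzyme for full effect; nearly all actives have a fitted effect of over 65% in size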
Target sequence (Q9BV86 whole entry, looked up): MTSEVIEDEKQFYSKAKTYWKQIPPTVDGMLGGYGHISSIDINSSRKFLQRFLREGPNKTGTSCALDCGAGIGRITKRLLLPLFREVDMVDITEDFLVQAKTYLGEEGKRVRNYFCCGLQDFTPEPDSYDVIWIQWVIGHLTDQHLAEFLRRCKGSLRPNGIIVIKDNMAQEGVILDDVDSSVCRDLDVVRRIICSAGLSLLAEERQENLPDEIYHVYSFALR
HTT-AS act: activators of huntingtin-antisense promoter activity; HEK293 HTT-AS promoter firefly luciferase reporter, 24 h; response scale: percent change from vehicle, -100% = no light; AID 1508624; 48,000 compounds, 0.24% hits; Potency, µM (top dose mostly 57.5 µM), for inactives: at the highest dose activity change, positive = activation, actives largely listed as activators; further: potency means the concentration at half of the fitted maximal effect; nearly all actives have a fitted effect of over 55% in size
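HEK293 cells carrying firefly luciferase reporters were seeded at 2,500 per well in Opti-MEM and cultured for 24 h. They were then treated with compounds at up to 57.5 uM final for 24 h at 37 degrees C before Dual-Glo luminescence readout.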
HTT prom inh: HTT promoter inhibition; 48,000 compounds, 0.93% hits; Potency, µM (titrated, usually from 57.5 µM), without a hit: top-dose activity change, negative = inhibition, hits mostly inhibitors; HEK293 HTT promoter firefly luciferase reporter, 24 h; further: potency means the concentration at half of the fitted maximal effect; nearly all actives have a fitted effect of over 50% in size
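HEK293 cells carrying firefly luciferase reporters were seeded at 2,500 per well in Opti-MEM and cultured for 24 h. They were then treated with compounds at up to 57.5 uM final for 24 h at 37 degrees C before Dual-Glo luminescence readout.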
* hit, by the source's call; i = inactive; ? = inconclusive; . = no result shown; ! = a repeat was not active; [ ] = remark or other dose. An excerpt weighted towards active compounds, which were near 4.7% of everything screened. Unless noted, the call rests on the fitted dose curve; in most records, active means well fitted curve in the direction sought with a large enough effect; inconclusive means small, poorly fitted or top-dose-only effect, or another doubt; inactive means no such curve, though single readings can be large; an effect the other way counts as inactive or inconclusive.

SMILES | FH mod | DRV1 agonist | GALC G270D up | NTMT1 inh | HTT-AS act | HTT prom inh
Cc1cnc(-c2ccccc2C(C)C)nc1NCc1ccc(-c2cccnc2)cc1 | . | . | . | 18% | . | .
O=C(Nc1onc2c1CCCC2)c1ccccc1 | -21% | 24 | i | ? | ? | 7%
COc1ccc(NC(=O)c2c(C)oc3ccc(O)c(CN4CCCC(C)C4)c23)cc1Cl (stereo not given) | -19% | -22 | i | -6% | -22% | ?
O=C(Cn1c(=O)n(Cc2ccccc2)c(=O)c2sc3ccccc3c21)NCc1ccccc1Cl | -11% | 1 | i | -2% | -11% | -15%
Cn1c2ccccc2c2c(C(=O)N3CCN(c4cccc(C(F)(F)F)c4)CC3)cn(C3CCCCC3)c(=O)c21 | ? | -30 | i | -2% | -26% | ?
Cc1nn2c(=O)cc(COC(=O)c3ccc(NC(=O)COc4ccccc4F)cc3)nc2s1 | -19% | 62* | i | ? | -11% | -15%
OCc1cc(C(O)CNCCCCCCOCCCCc2ccccc2)ccc1O (stereo not given) | ? | 108*! | i | ? | -13% | -8%
O=C(CCCc1ccc2cccnc2n1)NCc1cc(-c2ccc(F)c(C(F)(F)F)c2)no1 | . | . | . | -9%[57.5 µM] | . | .
CS[C@H]1SC[C@@H]2C(=O)N(C)[C@H](C(C)C)C(=O)OC[C@H](NC(=O)c3cnc4ccccc4n3)C(=O)N[C@H](C)C(=O)N(C)[C@H]1C(=O)N(C)[C@H](C(C)C)C(=O)OC[C@H](NC(=O)c1cnc3ccccc3n1)C(=O)N[C@H](C)C(=O)N2C | . | . | . | -2% | . | .
COCCCNC(=O)c1cnn(-c2ccccc2Cl)c1C1CCN(C(=O)OC(C)(C)C)CC1 | -9% | -16 | i | 89µM* | -1% | 0%
CC(=O)c1ccc(NS(=O)(=O)c2c(C)nc3scc(C)n3c2=O)cc1 | 3% | 15 | i | 10% | -29% | ?
Cc1cccc(NC(=O)c2c(C)cc(C)nc2SCC(=O)Nc2c(C)cc(C)cc2C)c1 | -6% | -24 | i | -11% | -18% | -26%
COc1ccccc1Nc1ncc2c(n1)CCN(CC(C)C)C2 | 1% | -4 | i | -4% | 13µM* | 29%
Cc1oc(-c2ccccc2)nc1CCC(=O)c1ccc(CC2SC(=O)NC2=O)cc1 (stereo not given) | -24%[53.3 µM] | 74* | i | 35%[57.5 µM] | -28% | -13%
FC(F)(F)c1ccccc1-c1nc(NCc2ccc(C3CCCCC3)cc2)c2ccccc2n1 | . | . | . | 9% | . | .
Cc1ccc(Cn2c(=O)c3cccnc3n(CC(=O)Nc3cccc(C(F)(F)F)c3)c2=O)cc1 | -33% | -8 | i | 8% | -39% | ?
CCC(C(=O)NCCc1ccc(SC)cc1)n1nc(C)c2c(C)n(-c3ccc(C)cc3)nc2c1=O (stereo not given) | -5% | -19 | i | -12% | -27% | 35µM*
Cc1ccc(NC(=O)CSc2nc(-c3cccs3)nc3cc(=O)[nH]n23)cc1 | . | 99* | . | . | . | .
COc1cc(O)c(C(CC(=O)N2CCC(Cc3ccccc3)CC2)c2ccc3c(c2)OCO3)c(OC)c1 (stereo not given) | . | . | . | 6%[228 µM] | . | .
COc1ccc(CCNC(=O)c2ccc(Cn3c(=O)c4ccccc4n(Cc4cccc(Cl)c4)c3=O)cc2)cc1OC | -13% | -2 | i | 11% | -32% | ?
CCOc1ccc(-n2nc3ccc(NC(=O)c4ccc(-c5cccc(Cl)c5)o4)cc3n2)cc1 | -5% | -5 | i | 79µM* | -67% | ?
c1nc2nc(Nc3ccc(N4CCOCC4)cc3)nc(NC3CCCCC3)c2[nH]1 | -21% | . | . | 40µM*! | -26% | ?
CCOC(=O)C1CCCN(C(=O)c2cc3c(Cl)nc4ccccc4c3s2)C1 (stereo not given) | -24% | 21 | i | -1% | -84% | 5µM*
Cc1c(Cl)cccc1S(=O)(=O)Nc1nc(NCCc2ccccc2)nc2c1CN(Cc1ccccc1)CC2 | -20% | . | . | 10%[57.5 µM] | . | .
CSc1nn(Cc2cccc(F)c2)c(N(C(C)=O)C(C)=O)c1S(=O)(=O)c1ccccc1 | -20% | 83* | i | 17% | -32% | ?
SMILES | FH mod | DRV1 agonist | GALC G270D up | NTMT1 inh | HTT-AS act | HTT prom inh
CC(=O)NCCNC(=O)CCCn1c(=O)[nH]c2ccsc2c1=O | 4% | -16 | i | 4% | 4% | 3%
COc1ccc2[nH]cc(CCNC(=O)Nc3cc(C)cc(C)c3)c2c1 | ? | 18 | i | -6% | 7% | 3%
CCS(=O)(=O)c1ccccc1C(=O)N1CCN(c2nc3ccccc3s2)CC1 | -24% | 15 | i | 20% | -44% | 14µM*
CCOC(=O)c1[nH]c(C)c(C(=O)NCc2cccc(OC)c2)c1C | 1% | 61* | i | -5% | -16% | -24%
CC(C)c1ccc(CC(=O)N2CCC[C@@H](c3cccc(OC(C)(C)C(=O)O)c3)C2)cc1 | 5% | . | . | 3%[57.5 µM] | . | .
CCOc1ccc(NC(=O)c2ccc3c(c2)CCN3S(=O)(=O)CC)cc1 | 0% | 67* | i | 14% | -30% | ?
N#C/C(=C\c1ccc(-c2ccc(C(=O)O)cc2)o1)c1nc2ccccc2[nH]1 | 28µM* | 8 | i | 45µM* | ? | 38%
N#CC1=C2SCN(C3CCCCC3)CN2C(=O)CC1c1ccc(Br)cc1 (stereo not given) | -25% | 31 | i | 35µM* | -12% | -22%
CC(C)(C)c1ccc(-c2ccc(=O)n(CC(=O)NCCc3ccccc3)n2)cc1 | . | . | . | 15% | . | .
COc1ccc(-c2c(C)c3ccc(O)c(CN4CCCC(C)C4)c3oc2=O)cc1OC (stereo not given) | 1% | -23 | 20µM* | -3% | -21% | -30%
CCCN(CCC)CC(O)Cn1cc(/C=C/C(=O)c2ccc(OC)cc2)c2ccccc21 (stereo not given) | -28% | -5 | 28µM* | -5% | -36% | ?
Cc1nn(C(C)C(=O)N2CCN(c3ccc(Cl)cc3)CC2)c(=O)c2cc3occc3n12 (stereo not given) | -24% | 8 | i | 5% | -56% | 25µM*
O=C(Nc1ccc2oc(-c3cccnc3)nc2c1)c1ccc(-c2ccccc2)o1 | 7% | -1 | i | ? | -34% | ?
Cc1ccc(N(CC2=NCCN2)c2cccc(O)c2)cc1 | -3%[53.3 µM] | -10 | i | 89µM*! | -14% | 4%
CCOc1ccc(-c2nc(CSCC(=O)N3CCN(c4cccc(C(F)(F)F)c4)CC3)c(C)o2)cc1 | ? | -25 | i | -14% | -52% | 16µM*
Nc1nccn2c(C3CCC(C(=O)O)CC3)nc(-c3cc4cccc(Cl)c4[nH]3)c12 (stereo not given) | -23% | . | . | 35µM*! | . | .
Cc1oc2ccc(O)c(CN3CCCC3)c2c1C(=O)Nc1ccc(C(C)C)cc1 | . | 118* | . | . | . | .
